Records with an inconclusive call do not appear. Where a call stands in place of a potency, no number is given. Activity calls are given as the source filed them. The call rests on the fitted dose curve; in most records, active means well fitted inhibition curve with a large enough effect; inconclusive means small, poorly fitted or top-dose-only effect, or effect the other way; inactive means flat fitted curve, though single readings scatter.
Potency means the concentration at half of the fitted maximal effect.

For the assay, the target named is Ubiquitin carboxyl-terminal hydrolase 2 (Homo sapiens) (UniProt O75604). The assay is described as follows: Confirmation Assay for Inhibitors of Ubiquitin-specific Protease USP2a Using CHOP2 as the Reporter. Further: nearly all actives have a fitted effect of over 55% in size. The settings on record: USP2 core, Ub-CHOP2 coupled reporter fluorescence; series mostly up to 38.3 µM. In short, it runs like this: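 Ub-CHOP2 cleavage coupled to reporter activation was read by fluorescence after 60 min at RT, with 25 nM final Ub-CHOP2 and substrate. Enzyme (10 nM final USP2 core) first sat 30 min with compound; data were normalized to NEM and fitted to concentration-response curves.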
Chain of Ubiquitin carboxyl-terminal hydrolase 2 (Homo sapiens) (O75604 whole entry, looked up): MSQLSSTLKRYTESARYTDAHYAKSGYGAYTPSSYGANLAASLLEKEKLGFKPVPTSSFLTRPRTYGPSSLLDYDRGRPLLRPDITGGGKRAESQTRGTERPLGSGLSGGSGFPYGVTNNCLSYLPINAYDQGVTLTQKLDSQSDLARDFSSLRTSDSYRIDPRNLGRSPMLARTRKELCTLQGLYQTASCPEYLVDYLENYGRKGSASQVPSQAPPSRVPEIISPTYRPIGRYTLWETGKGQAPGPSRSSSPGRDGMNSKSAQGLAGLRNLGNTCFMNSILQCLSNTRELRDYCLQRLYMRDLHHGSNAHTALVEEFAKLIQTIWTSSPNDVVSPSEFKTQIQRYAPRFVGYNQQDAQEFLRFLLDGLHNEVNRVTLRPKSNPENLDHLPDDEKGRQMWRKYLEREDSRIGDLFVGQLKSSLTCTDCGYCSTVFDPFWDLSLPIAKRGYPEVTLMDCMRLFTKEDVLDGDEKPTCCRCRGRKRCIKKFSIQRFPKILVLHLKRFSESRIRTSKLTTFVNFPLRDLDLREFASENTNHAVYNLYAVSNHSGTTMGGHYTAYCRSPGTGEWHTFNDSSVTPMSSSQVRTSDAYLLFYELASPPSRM
Consider `Cc1cccc(NCc2nc(-c3ccccc3)no2)c1`, for which the Potency result is “inactive”.

As to `COc1ccc2[nH]c(=O)c(CN(Cc3ccco3)Cc3nnnn3Cc3ccccc3)cc2c1`, the Potency result is “inactive”.

Consider `Cc1cc2c(c(=O)n1CC1CCCO1)C(c1ccco1)C(C#N)=C(N)O2` (centres undefined), for which the Potency result is “inactive”.

As to `CC1=NN(C(=O)c2csc(C)c2C)C(O)(C(F)(F)F)C1` (centres undefined), the Potency result is “inactive”.

Regarding `O=C(c1ccccc1)c1ccc2nc(-c3ccco3)c(-c3ccco3)nc2c1`, the Potency entry was “inactive”.

For the molecule `O=C1NC(=Nc2ccc3ccccc3c2)S/C1=C/c1ccco1`, the Potency result is “inactive”.

Take `COCCCNCCCOc1ccc(C)cc1Br`: the Potency entry was “inactive”.

Turning to `O=C(CN1CCOCC1)Nc1ccc(C2CCCCC2)cc1`, the Potency entry is “inactive”.

Regarding `Cc1ccc2[nH]c(=O)c(COC(=O)c3ccccn3)cc2c1`, the Potency entry is “inactive”.

Consider `C=CCn1c(NCc2cc(C)ccc2O)nc2ccccc21`, for which the Potency entry is “inactive”.

Regarding `Cc1onc(-c2ccccc2)c1C(=O)N1CCN(C)CC1`, the Potency entry was “inactive”.

Take `O=C1COc2ccc(C(=O)COC(=O)/C=C/c3ccc(Br)o3)cc2N1`: the Potency is 9.27 µM (active).

As to `CSC1=NCCN1C(=O)Cc1ccc(F)cc1`, the Potency entry was “inactive”.

As to `Cc1ccc(C)c(OCC(=O)Nc2cc(NC(=O)COc3cc(C)ccc3C)cc(C(=O)O)c2)c1`, the Potency result is “inactive”.

Consider `CCC(C(=O)Nc1nnc(-c2ccco2)s1)c1ccccc1` (centres undefined), for which the Potency entry is “inactive”.

On to `O=C(Nc1cccc(C(F)(F)F)c1)/C(=C\c1ccco1)NC(=O)c1cccs1`, for which the Potency entry is “inactive”.

On to `Cn1c2ccccc2c2nnc(SC3CCOC3=O)nc21` (centres undefined), for which the Potency entry was “inactive”.

As to `O=C1CC(c2ccc(Cl)cc2)SC(N(c2ccccc2)c2ccccc2)=N1` (centres undefined), the Potency result is “inactive”.

For `CC(C)(C)C(=O)Nc1c2c(nc3c1CCC3)CCCC2`, the Potency entry was “inactive”.

Consider `COc1ccccc1N1C(=O)CC(N2CCc3ccccc32)C1=O` (centres undefined), for which the Potency entry is “inactive”.

Turning to `Cc1ccc(/C(N)=N/OC(=O)Oc2ccccc2)cc1`, the Potency result is “inactive”.

Consider `CCC(C)NC(=O)CSC1=Nc2ccccc2C2=NC(c3ccccc3)C(=O)N12` (centres undefined), for which the Potency entry was “inactive”.

For the molecule `O=C(NCCCN1CCCC1=O)c1cccc(N2CCCC2=O)c1`, the Potency result is “inactive”.

In the case of `CCC(C(=O)NCc1ccccc1OC)n1nc(C)n2c(cc3occc32)c1=O` (centres undefined), the Potency result was “inactive”.

As to `Cc1ccc(NC(=O)c2cc3c(=O)oc4ccccc4c3s2)nc1`, the Potency entry was “inactive”.

Turning to `CNc1sc(C(=O)c2ccc(F)cc2)c(N)c1-c1nc2ccccc2s1`, the Potency result is “inactive”.

For the molecule `O=C(NCc1ccccc1)C1CCC1`, the Potency entry is “inactive”.

On to `CC(=O)Nc1ccc(NC(=O)[C@@H](NC(=O)c2cccc(C)c2)C(C)C)cc1`, for which the Potency result was “inactive”.

As to `Cc1ccc(N(CC(=O)N/N=C/c2ccco2)S(=O)(=O)c2ccccc2)cc1`, the Potency result is “inactive”.

With `CCOC(=O)C1CCN(C(=O)COC(=O)c2c(C)c(CC)nc3ccccc23)CC1`, the Potency entry was “inactive”.

Turning to `O=C(CC(C(=O)O)C1CCCO1)NCCc1ccc2c(c1)OCO2` (centres undefined), the Potency entry is “inactive”.

For the molecule `Cc1cc(NC(=O)c2cccc(S(=O)(=O)N(C)C)c2)n(-c2ccccn2)n1`, the Potency result was “inactive”.

Regarding `N#Cc1c(NC(=O)CSc2ncnc3sccc23)oc(-c2ccco2)c1-c1ccco1`, the Potency was 13.1 µM (active).

Turning to `O=C(Nc1cccc(-c2nn[nH]n2)c1)c1ccc(Br)s1`, the Potency is 5.21 µM (active).

For `CC1Cc2ccccc2N1C(=O)Cn1c(=O)oc2cc(S(=O)(=O)NC3CCCC3)ccc21` (centres undefined), the Potency result is “inactive”.

Turning to `Cc1ccc(C(=O)O/N=C/c2c(C(F)(F)F)nn(C)c2Sc2ccc(Cl)cc2)cc1`, the Potency result was “inactive”.

Take `COc1ccc(Cc2nnc(NC(=O)Cc3cccs3)s2)cc1`: the Potency was 11.7 µM (active).

In the case of `CCOC(=O)C1=CN(Cc2cccc(F)c2)S(=O)(=O)NC1c1ccc(Br)cc1F` (centres undefined), the Potency entry is “inactive”.

In the case of `CCn1c2ccccc2c2nc3ccccc3nc21`, the Potency result was “inactive”.

For the origin of these results see PubChem BioAssay AID493168 (National Center for Advancing Translational Sciences (NCATS), 2011).
